Records with an inconclusive call do not appear. Entries that show only a call come without a potency. Unmarked numbers belong to inactive results. Activity calls are given as the source filed them. The call rests on the fitted dose curve; in most records, active means well fitted inhibition curve with a large enough effect; inconclusive means small, poorly fitted or top-dose-only effect; inactive means no such curve, though single readings can be large or run the other way.
Each compound was assayed against Rap guanine nucleotide exchange factor 4 (Homo sapiens) (UniProt Q8WZA2) (assay: Confirmatory qHTS for antagonist of cAMP-regulated guanine nucleotide exchange factor 4 (EPAC2) (AID 1645885; further: nearly all actives have a fitted effect of over 25% in size; further: potency means the concentration at half of the fitted maximal effect)). Conditions: EPAC2 Rap1B-BODIPY-GDP exchange fluorescence, biochemical; series mostly up to 114 µM.
Chain of Rap guanine nucleotide exchange factor 4 (Homo sapiens) (Q8WZA2 whole entry, looked up): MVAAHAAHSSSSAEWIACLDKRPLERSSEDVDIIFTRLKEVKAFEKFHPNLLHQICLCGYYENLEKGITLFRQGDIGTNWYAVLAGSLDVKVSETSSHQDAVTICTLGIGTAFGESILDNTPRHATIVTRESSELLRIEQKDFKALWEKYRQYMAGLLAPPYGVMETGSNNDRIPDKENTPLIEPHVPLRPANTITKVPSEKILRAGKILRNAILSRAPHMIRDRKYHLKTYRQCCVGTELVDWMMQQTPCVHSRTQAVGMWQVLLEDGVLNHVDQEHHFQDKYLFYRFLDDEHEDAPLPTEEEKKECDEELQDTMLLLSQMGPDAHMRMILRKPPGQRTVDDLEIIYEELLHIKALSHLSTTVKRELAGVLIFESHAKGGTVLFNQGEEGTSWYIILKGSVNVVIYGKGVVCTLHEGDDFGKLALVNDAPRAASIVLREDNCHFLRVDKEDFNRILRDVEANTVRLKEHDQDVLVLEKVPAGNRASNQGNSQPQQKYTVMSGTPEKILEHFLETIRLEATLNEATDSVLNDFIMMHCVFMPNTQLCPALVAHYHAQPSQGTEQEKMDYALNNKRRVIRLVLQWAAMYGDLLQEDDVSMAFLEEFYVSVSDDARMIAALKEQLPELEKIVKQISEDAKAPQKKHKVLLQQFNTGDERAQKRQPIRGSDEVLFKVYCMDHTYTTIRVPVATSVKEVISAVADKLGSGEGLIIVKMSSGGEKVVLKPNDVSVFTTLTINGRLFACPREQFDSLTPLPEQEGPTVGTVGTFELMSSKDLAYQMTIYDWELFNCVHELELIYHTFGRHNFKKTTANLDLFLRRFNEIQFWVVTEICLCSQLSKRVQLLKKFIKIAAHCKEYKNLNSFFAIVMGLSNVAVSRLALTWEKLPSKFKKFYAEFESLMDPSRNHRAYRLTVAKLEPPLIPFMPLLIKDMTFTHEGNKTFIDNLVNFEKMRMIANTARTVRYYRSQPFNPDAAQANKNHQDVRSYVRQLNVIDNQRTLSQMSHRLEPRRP

SMILES	Potency	activity change, negative = inhibition
CC1=C(O)C(=O)C=C2C1=CC=C1C2(C)CCC2(C)C3CC(C)(C(=O)O)CCC3(C)CCC12C (configuration not stated)	0.953 µM (active)	
CCc1nc2ccccc2c(=O)n1-c1ccccc1OC	33.8 µM (active)	
CCOC(=O)[C@]12Cc3cc(C)ccc3[C@H]1N(C1CCCCC1)C(=O)c1ccccc12		-27.9% [at 12.7 µM]
COc1ccc(-n2c(O)c(/C=C3\C=Nc4ccc(Br)cc43)c(=O)[nH]c2=O)c(OC)c1	inactive	
Nc1c(C(=O)Nc2ccc(Br)cc2F)sc2nc3c(cc12)N1CCC3CC1		-17.9% [at 12.7 µM]
Cc1ccc(N2C(=O)NC(=O)/C(=C\C=C\c3ccco3)C2=O)cc1C	inactive	
CCOC(=O)[C@]12Cc3ccccc3[C@H]1N(C1CCCCC1)C(=O)c1cc(OC)ccc12	inactive	
COC(=O)c1cn(C(=O)c2cccc3ccccc23)c2ccccc12	inactive	
COC(=O)c1cn(Cc2ccc(F)cc2)c2ccccc12	inactive	

What follows are compounds tested against Rap guanine nucleotide exchange factor 3 (Homo sapiens) (UniProt O95398) (assay: Counterscreen qHTS for antagonist of cAMP-regulated guanine nucleotide exchange factor 3 (EPAC1) (AID 1645888;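 further: fluorescence loss as bound BODIPY-GDP is released from Rap1B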)). Conditions: Rap1B-BODIPY-GDP nucleotide exchange, fluorescence; series mostly up to 154 µM.
Chain of Rap guanine nucleotide exchange factor 3 (Homo sapiens) (O95398 whole entry, looked up): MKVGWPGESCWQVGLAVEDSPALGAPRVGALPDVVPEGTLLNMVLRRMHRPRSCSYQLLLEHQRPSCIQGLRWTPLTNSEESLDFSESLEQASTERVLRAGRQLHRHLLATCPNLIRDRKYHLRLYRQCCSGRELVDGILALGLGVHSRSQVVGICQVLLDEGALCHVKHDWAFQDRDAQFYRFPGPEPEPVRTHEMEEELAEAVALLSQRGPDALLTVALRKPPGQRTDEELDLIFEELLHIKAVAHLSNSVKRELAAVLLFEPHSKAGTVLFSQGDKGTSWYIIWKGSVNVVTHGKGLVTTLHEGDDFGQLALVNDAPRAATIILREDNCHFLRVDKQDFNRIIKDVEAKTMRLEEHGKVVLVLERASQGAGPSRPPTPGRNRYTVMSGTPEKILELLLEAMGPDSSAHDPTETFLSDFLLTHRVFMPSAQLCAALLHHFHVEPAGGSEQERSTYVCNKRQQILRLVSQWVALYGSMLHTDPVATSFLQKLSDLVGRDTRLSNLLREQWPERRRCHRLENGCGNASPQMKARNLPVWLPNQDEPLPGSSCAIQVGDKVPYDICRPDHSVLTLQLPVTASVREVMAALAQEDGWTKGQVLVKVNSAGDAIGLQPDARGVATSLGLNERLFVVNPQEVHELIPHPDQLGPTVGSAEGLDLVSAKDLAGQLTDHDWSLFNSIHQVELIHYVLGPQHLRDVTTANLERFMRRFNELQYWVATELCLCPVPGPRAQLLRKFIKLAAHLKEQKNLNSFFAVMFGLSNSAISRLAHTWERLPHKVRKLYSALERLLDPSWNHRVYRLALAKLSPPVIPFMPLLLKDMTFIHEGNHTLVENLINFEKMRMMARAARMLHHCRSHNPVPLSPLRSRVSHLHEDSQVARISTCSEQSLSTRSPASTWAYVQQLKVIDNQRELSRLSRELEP
Summary of the method: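 Measured: fluorescence of BODIPY-GDP bound to Rap1B, which falls as exchange proceeds. Conditions include 50 uM competing GDP, 5 and 30 min reads, and a later cAMP challenge for antagonist detection.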

SMILES	activity change, negative = inhibition	outcome
O=C1NC(=O)N(c2cccc(Cl)c2)C(=O)/C1=C\c1ccc(Sc2nc3ccccc3[nH]2)o1	2.39% [at 30.8 µM]	
CCCNC(=O)N1[C@H]2CC[C@@H]1C(C(=O)OC)=C(c1ccc(F)cc1OCc1ccccc1)C2		inactive
COc1ccc(C(=O)C2CN(C)CC2c2ccc(Cl)cc2)cc1 (configuration not stated)	7.3% [at 30.8 µM]	
COc1ccc(C(SCC(NC(=O)OCc2ccccc2)C(=O)O)c2ccc(OC)cc2)cc1 (configuration not stated)		inactive
CCOC(=O)[C@]12Cc3cc(Cl)ccc3[C@H]1N(C1CCCCC1)C(=O)c1ccccc12		inactive
O=c1[nH]c(O)c(C=Nc2ccccc2Sc2ccccc2)c(=O)[nH]1		inactive
CCOC(=O)c1cc(CC)sc1/N=C/c1c(O)[nH]c(=S)[nH]c1=O		inactive
CCCCn1c(NS(=O)(=O)c2ccc(C)cc2)c(C(=O)OCC)c2nc3ccccc3nc21		inactive
CC1=C(O)C(=O)C=C2C1=CC=C1C2(C)CCC2(C)C3CC(C)(C(=O)O)CCC3(C)CCC12C (configuration not stated)		inactive
COc1ccc(-n2c(O)c(/C=C3\C=Nc4ccc(Br)cc43)c(=O)[nH]c2=O)c(OC)c1		inactive
Nc1c(C(=O)Nc2ccc(Br)cc2F)sc2nc3c(cc12)N1CCC3CC1		inactive
Cc1ccc(N2C(=O)NC(=O)/C(=C\C=C\c3ccco3)C2=O)cc1C		inactive
CCOC(=O)[C@]12Cc3ccccc3[C@H]1N(C1CCCCC1)C(=O)c1cc(OC)ccc12		inactive

— PubChem BioAssay (NCATS)
